Experimental data taken from PubChem BioAssay (EPA / NIEHS).
Activity calls are given as the source filed them. The calls were made as follows: active = hit-call score of the fitted dose curve at least 0.9, where 1 is the maximum; inactive = score below 0.9.

Biological target: Hypoxia-inducible factor 1-alpha (Homo sapiens) (UniProt Q16665)
Test: ATG_HIF1a_CIS: Attagene CIS-FACTORIAL HepG2 Assay for human Hypoxia Inducible Factor 1 (HIF1A) (AID 2282951)
Conditions: HepG2 Attagene cis-factorial HIF1a reporter transcription; actives raise or lower the signal
Protocol: ATG_CIS is a cell-based, multiplexed-readout assay that uses HepG2, a human liver cell line, with measurements taken at 24 hours after chemical dosing in a 24-well plate.ATG_HIF1a_CIS is one of 52 assay component(s) measured or calculated from the ATG_CIS assay. It is designed to make measurements of mRNA induction, a form of inducible reporter, as detected with fluorescence intensity signals by Reverse transcription polymerase chain reaction (RT-PCR) and Capillary electrophoresis technology.Data from the assay component ATG_HIF1a_CIS was analyzed into 1 assay endpoint. This assay endpoint, ATG_HIF1a_CIS, was analyzed with bidirectional fitting relative to DMSO as the negative control and baseline of activity. Using a type of inducible reporter, measures of mRNA for gain or loss-of-signal activity can be used to understand the reporter gene at the transcription factor-level as they relate to the gene HIF1A. Furthermore, this assay endpoint can be referred to as a primary readout, because this assay has produced multiple assay endpoints where this one serves a reporter gene function. To generalize the intended target to other relatable targets, this assay endpoint is annotated to the dna binding intended target family, where the subfamily is basic helix-loop-helix protein.
Human liver HepG2 cells are transiently transfected with multiple reporter transcription units (MRTUs) in 6-well plates using FuGene 6 reagent (Roche; 3 ml FuGene/1 mg DNA). The MRTU constructs are regulated by a cis-regulating element (promoter). […] A major difference between the CIS and TRANS system is that in CIS activities of endogenous TFs are measured, whereas the TRANS assay evaluates changes in activities of exogenous, chimeric NR-Gal4 proteins. […] At the end of 24 hour incubation, total RNA was isolated using TriZol reagent (Invitrogen). The isolated RNA is then reverse-transcribed using oligo(dT) primer and Mo-MLV reverse transcriptase (Invitrogen) with DNAse I (Ambion) treatment for 30 min. The one-tenth of the produced cDNA was amplified by PCR using Taq DNA polymerase (Invitrogen) and two reporter sequence-specific primers. The PCR products were fluorescently labeled by primer extension with 6-arboxyfluorescein (6-FAM) 5'-labeled reporter sequence-specific primer (2 min at 95 C, 20 s at 68 C and 10 min at 72 C) and these products were digested with 5U of HpaI (New England Biolabs) for 2h at 37 C. The fragments were purified using Qiaquick PCR columns (Qiagen), analyzed on an ABI 3130xL genetic analyzer (Applied Biosystems) with peak positions identified by using a set of X-rhodamine (ROX)-labeled MapMarker1000 molecular weight standards (BioVentures). The raw capillary electrophoresis data was processed using Attagraph software (Attagene).

Sequence of Hypoxia-inducible factor 1-alpha (Homo sapiens) (Q16665 whole entry, looked up): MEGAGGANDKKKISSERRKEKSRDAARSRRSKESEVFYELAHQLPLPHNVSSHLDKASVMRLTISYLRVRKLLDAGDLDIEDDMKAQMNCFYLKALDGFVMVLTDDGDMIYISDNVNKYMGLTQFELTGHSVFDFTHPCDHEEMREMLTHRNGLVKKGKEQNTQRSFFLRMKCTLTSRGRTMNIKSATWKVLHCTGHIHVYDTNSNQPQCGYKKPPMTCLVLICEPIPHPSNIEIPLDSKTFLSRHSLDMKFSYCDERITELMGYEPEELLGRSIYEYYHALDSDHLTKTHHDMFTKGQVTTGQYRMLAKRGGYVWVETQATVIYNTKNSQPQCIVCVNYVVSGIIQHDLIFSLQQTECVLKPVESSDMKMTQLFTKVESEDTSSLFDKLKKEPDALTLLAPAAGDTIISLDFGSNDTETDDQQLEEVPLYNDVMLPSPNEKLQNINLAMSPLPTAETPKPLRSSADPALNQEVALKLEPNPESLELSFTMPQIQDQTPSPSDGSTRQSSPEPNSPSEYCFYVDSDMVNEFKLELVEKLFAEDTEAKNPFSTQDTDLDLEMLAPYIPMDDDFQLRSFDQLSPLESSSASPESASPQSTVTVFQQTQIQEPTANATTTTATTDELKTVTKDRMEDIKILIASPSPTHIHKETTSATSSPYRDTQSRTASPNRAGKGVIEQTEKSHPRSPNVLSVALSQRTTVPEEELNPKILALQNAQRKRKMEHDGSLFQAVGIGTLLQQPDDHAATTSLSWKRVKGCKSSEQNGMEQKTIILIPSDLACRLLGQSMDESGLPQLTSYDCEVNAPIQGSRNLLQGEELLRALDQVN

Row | SMILES | outcome | AC50
1 | CCCCCCCCCCCCc1ccc(O)cc1 | inactive | –
2 | C=Cc1ccc(OC(C)=O)cc1 | inactive | –
3 | CCCCCCCCCCCCCC(=O)OC(C)C | inactive | –
4 | CC1(C)C(=O)N(CO)C(=O)N1CO | inactive | –
5 | Nc1nc(N)nc(-c2ccccc2)n1 | inactive | –
6 | COc1nccnc1CC(C)C | inactive | –
7 | COC(OC)(C(=O)c1ccccc1)c1ccccc1 | inactive | –
8 | CCCCCCCCC(CO)CCCCCC (stereo not given) | inactive | –
9 | CC/C=C\C/C=C\C/C=C\CCCCCCCC(=O)OC | – | 34 µM (active)
10 | CCCCCC1=CCCC1=O | inactive | –
11 | CCOC(=O)C1=NN(c2ccc(Cl)cc2Cl)C(C)(C(=O)OCC)C1 (stereo not given) | inactive | –
12 | CCOC(=O)c1ccccc1C | inactive | –
13 | CCCCNS(=O)(=O)c1ccc(C)cc1 | inactive | –
14 | Nc1ccc(Cl)c(N)c1 | inactive | –
15 | CCC(C)N (stereo not given) | inactive | –
16 | c1ccc2cnccc2c1 | inactive | –
17 | CC(=O)OCC=C(C)C | inactive | –
18 | Oc1c(Cl)cc(Cl)c(Cl)c1Cl | inactive | –
19 | CC=CC(=O)OCC(C)C | inactive | –
20 | COC(Cc1ccccc1)OC | inactive | –

Row | SMILES | outcome | AC50
21 | CC(=O)/C=C/C1C(C)=CCCC1(C)C (stereo not given) | inactive | –
22 | C[N+](C)(C)CCCNS(=O)(=O)C(F)(F)C(F)(F)C(F)(F)C(F)(F)C(F)(F)C(F)(F)C(F)(F)C(F)(F)F | inactive | –
23 | CN1CCN(C)CC1 | inactive | –
24 | CCCCC(=O)O | inactive | –
25 | O=C(O[C@@H]1Cc2c(O)cc(O)cc2O[C@@H]1c1cc(O)c(O)c(O)c1)c1cc(O)c(O)c(O)c1 | – | 26.8 µM (active)
26 | Cc1ccc([N+](=O)[O-])cc1N | inactive | –
27 | CCOc1ccc(NC(N)=O)cc1 | inactive | –
28 | COCC(=O)O | inactive | –
29 | C=Cc1cccc(C)c1 | inactive | –
30 | CCNc1nc(NC(C)(C)C)nc(OC)n1 | inactive | –
31 | CCCCCCCCCC(C)=O | inactive | –
32 | CCCCCCCCCCCC(=O)N(C)CC(=O)O | inactive | –
33 | CC(=O)OC/C=C(/C)CCC=C(C)C | inactive | –
34 | CCc1cccc(C)c1N(C(=O)CS(=O)(=O)O)C(C)COC (stereo not given) | inactive | –
35 | CC(C)c1ccc2ncccc2c1 | inactive | –
36 | Oc1ccc(-c2ccccc2)c(Cl)c1 | – | 8.12 µM (active)
37 | Fc1ccc(Br)cc1 | inactive | –
38 | C=CC(=O)OCCCCCCCCCC | inactive | –
39 | CCCC(CC)c1ccccc1 (stereo not given) | inactive | –
40 | O=C(Nc1ccccc1)c1cc(Cl)ccc1O | inactive | –
